Measured values as given in the supplement of paper PMC3545927.
The other results are listed elsewhere or left out. The hit rate among all sequences tested is not known here.

Molecular target: furin, P09958
Test: furin cleavage Z-score vs untreated control; higher = more cleavage, active = 3.5 or more, inactive = 1 or less, 8 variable residues between constant flanks
How it was run: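 Read counts from sequencing released DNA gave abundance for each bead-bound 8-mer peptide–cDNA fusion cut by purified furin over 7.5, 15 or 30 min. The cleavage Z-score compares log counts with furin-free reactions after lowess adjustment and median absolute deviation scaling.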
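Further: purified furin at 1:10 enzyme:substrate in 50 mM HEPES pH 7.5.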

Chain of furin, P09958 (P09958 whole entry): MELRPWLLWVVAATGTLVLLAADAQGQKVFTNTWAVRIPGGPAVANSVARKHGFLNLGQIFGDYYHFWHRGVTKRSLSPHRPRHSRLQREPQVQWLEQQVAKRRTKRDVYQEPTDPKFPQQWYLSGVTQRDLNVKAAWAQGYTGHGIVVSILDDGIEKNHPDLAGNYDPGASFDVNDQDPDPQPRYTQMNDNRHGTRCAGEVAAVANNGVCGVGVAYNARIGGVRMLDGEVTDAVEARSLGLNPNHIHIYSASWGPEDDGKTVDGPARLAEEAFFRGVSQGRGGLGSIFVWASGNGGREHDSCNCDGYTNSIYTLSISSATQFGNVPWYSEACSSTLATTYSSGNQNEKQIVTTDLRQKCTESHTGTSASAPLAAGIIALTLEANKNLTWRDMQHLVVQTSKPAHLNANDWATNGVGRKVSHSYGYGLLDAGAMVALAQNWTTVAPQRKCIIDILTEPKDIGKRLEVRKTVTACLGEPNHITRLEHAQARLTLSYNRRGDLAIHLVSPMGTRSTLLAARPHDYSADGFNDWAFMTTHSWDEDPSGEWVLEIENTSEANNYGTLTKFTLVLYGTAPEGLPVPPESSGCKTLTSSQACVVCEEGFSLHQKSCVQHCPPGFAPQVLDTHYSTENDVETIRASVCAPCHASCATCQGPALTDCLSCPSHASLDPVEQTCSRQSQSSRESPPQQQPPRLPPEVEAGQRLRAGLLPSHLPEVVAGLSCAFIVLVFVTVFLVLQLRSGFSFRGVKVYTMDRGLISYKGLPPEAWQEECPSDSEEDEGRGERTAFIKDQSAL

Sequence | furin cleavage Z-score (7.5 min) | furin cleavage Z-score (15 min) | furin cleavage Z-score (30 min)
CAMCECSQHLAGNASASA [HC1700] | 0.0737 (inactive) | 0.814 (inactive) | -2.77 (inactive)
CACYSIEPLDAGNASASA [HC1596] | -0.277 (inactive) | -1.75 (inactive) | -0.48 (inactive)
CAATGNLPGCAGNASASA [HC243] | -1.92 (inactive) | -0.777 (inactive) | -0.233 (inactive)
CARNQRIVQLAGNASASA [FS-2435] | -2.13 (inactive) | 0.536 (inactive) | 0.203 (inactive)
CARKKRALDAAGNASASA [FS-2691] | 9.58 (active) | 11.5 (active) | 8.67 (active)
CARKKRALDTAGNASASA [FS-2561] | 9.66 (active) | 11.1 (active) | 10.8 (active)
CAQRAYALDTAGNASASA [HC563] | -1.1 (inactive) | -1.23 (inactive) | -0.561 (inactive)
CALPGIPFVSAGNASASA [HC1162] | -1.14 (inactive) | 0.0847 (inactive) | -1.27 (inactive)
CATYQRHYRNAGNASASA [FS-512] | 1.23 | 0.916 (inactive) | 2.99
CAKKQRSRRNAGNASASA [FS-1219] | 9.72 (active) | 9.45 (active) | 8.79 (active)
CAQASRTRRNAGNASASA [FS-621] | 11.3 (active) | 14.2 (active) | 10.1 (active)
CATNPKPQKKAGNASASA [HC162] | -1.19 (inactive) | -0.825 (inactive) | -2.33 (inactive)
CASAPCSAHLAGNASASA [HC2483] | -0.101 (inactive) | 0.964 (inactive) | 0.332 (inactive)
CATVATRDGKAGNASASA [HC283] | -0.692 (inactive) | -1.6 (inactive) | -0.623 (inactive)
CARQPRKQGGAGNASASA [FS-2445] | -0.459 (inactive) | 0.227 (inactive) | 0.306 (inactive)
CARFVRSVMSAGNASASA [FS-3248] | 4.15 (active) | 5.68 (active) | 5.23 (active)
CANFKRSVASAGNASASA [FS-1847] | 0.0489 (inactive) | 1.11 | 0.734 (inactive)
CARDERSWFRAGNASASA [FS-2901] | 0.291 (inactive) | -0.493 (inactive) | 0.641 (inactive)
CARFLRSKTLAGNASASA [FS-2415] | 0.914 (inactive) | 1.56 | 0.306 (inactive)
CARFIRSVMSAGNASASA [FS-3246] | 5.54 (active) | 5.87 (active) | 8.7 (active)
CARFSRTVQDAGNASASA [FS-2668] | 2.27 | 2.81 | 4.69 (active)

Sequence | furin cleavage Z-score (7.5 min) | furin cleavage Z-score (15 min) | furin cleavage Z-score (30 min)
CARFLRSVMSAGNASASA [FS-1821] | 1.23 | 4.09 (active) | 5.69 (active)
CARFFRSACSAGNASASA [FS-1820] | 0.97 (inactive) | 0.0813 (inactive) | -0.895 (inactive)
CARMLRSVFSAGNASASA [FS-1831] | -0.826 (inactive) | -0.551 (inactive) | 1.65
CARSKRTEQDAGNASASA [FS-2088] | -0.228 (inactive) | 1.41 | 1.56
CADNEVVTSTAGNASASA [HC2301] | -1.07 (inactive) | -0.505 (inactive) | 0.105 (inactive)
CAQSFQVAHLAGNASASA [HC771] | 0.912 (inactive) | 0.131 (inactive) | 0.722 (inactive)
CAEVVTNTWVAGNASASA [HC158] | -1.52 (inactive) | -0.248 (inactive) | -0.0393 (inactive)
CAFCHSKKKCAGNASASA [HC857] | -1.27 (inactive) | -0.504 (inactive) | -0.238 (inactive)
CAALAAYCLSAGNASASA [HC995] | 1.28 | -0.793 (inactive) | 0.489 (inactive)
CAREKKDVPLAGNASASA [FS-3187] | 0.508 (inactive) | 2.05 | -1.3 (inactive)
CARFIRGVVDAGNASASA [FS-2332] | 3.17 | 2.98 | 5.27 (active)
CARFVRFVPLAGNASASA [FS-1706] | 1.17 | 1.76 | 4.38 (active)
CADDGRTCVDAGNASASA [FS-1981] | -1.75 (inactive) | -1.46 (inactive) | -0.526 (inactive)
CARLRRVICAAGNASASA [FS-2997] | -0.794 (inactive) | -0.656 (inactive) | -0.232 (inactive)
CARFDRQASAAGNASASA [FS-2011] | -0.397 (inactive) | -0.361 (inactive) | -1.3 (inactive)
CARTRKFVVDAGNASASA [FS-2315] | 0.233 (inactive) | -0.721 (inactive) | -0.0413 (inactive)
CARSLRFVTLAGNASASA [FS-1793] | 0.3 (inactive) | 1.63 | 1.68
CARFVRDACAAGNASASA [FS-2928] | 0.546 (inactive) | 1.42 | 3.66 (active)
CARKKKCKICAGNASASA [FS-2689] | -0.917 (inactive) | -0.723 (inactive) | -0.00697 (inactive)
CAMTPCSAHLAGNASASA [HC2466] | -1.89 (inactive) | 0.877 (inactive) | -0.495 (inactive)
CAEFPCHRPSAGNASASA [HC2327] | -0.796 (inactive) | -0.578 (inactive) | -1.81 (inactive)
